Measured values reported in PubChem BioAssay AID1706 (The Scripps Research Institute Molecular Screening Center, 2009).
Among all 290,000 compounds or so, about 400 (0.14%) were called active. Shown is part of a subset that was picked to be rich in actives. Values without a mark were called inactive. Rule as the data show it: active = inhibition above about 12%; inactive = the rest.

biological target: Replicase polyprotein 1ab (Severe acute respiratory syndrome coronavirus) (UniProt P0C6X7); assay: blockers of SARS 3CLpro peptide cleavage – biochemical, quenched FRET, primary screen (AID 1706); details: recombinant SARS-CoV 3CLpro, at 6 µM, stronger effect = higher value

Going from `COC(=O)c1ccc2c(=O)n(CCN3CCOCC3)c(SCC(=O)Nc3cccc(OC)c3)nc2c1` to `Cc1c(C(=O)NCCN2CCOCC2)sc2nc(-c3ccc(F)cc3)cn12`, the inhibition rises from -4.67% to 3.35%.

Going from `CCC(=O)c1cn(CCOc2ccccc2OC)c2ccccc12` to `CC(C)c1ccccc1OCC(O)CN(CC(O)COc1cccc2ccccc12)C(C)C` (stereo not drawn), the inhibition rises from 1.13% to 3.86%.

First: COc1ccccc1NC(=O)N1CCCC1C(=O)NCc1cccs1 (stereo not drawn)
Second: COc1ccc(NC(=O)C2C3C=CC(C3)C2C(=O)NCc2ccccn2)c(OC)c1 (stereo not drawn)
The inhibition of the first is lower: -2.73% for the first, 0.98% for the second.

First: Cc1cc(C)cc(NS(=O)(=O)Cc2ccccc2)c1
Second: COc1ccc(C)cc1N(CC(=O)NC(C)c1ccccc1)S(C)(=O)=O (stereo not drawn)
The inhibition of the first is lower: -7.45% for the first, -1.09% for the second.

Going from `CCCc1nnc(NC(=O)CCC(=O)NC2CC2)s1` to `CCN(CC(=O)NCC(=O)Nc1cccc(C)c1C)Cc1ccccc1`, the inhibition falls from -2.59% to -2.94%.

Going from `O=C(COC(=O)CCCNC(=O)c1ccc(Cl)cc1)Nc1cc(Cl)ccc1Cl` to `COC(=O)c1ccc(COC(=O)c2cnc(Cl)c(Cl)c2)cc1`, the inhibition rises from -4.18% to 7.32%.

Compared with `CN(CC(=O)Nc1cccc(F)c1)CC(=O)Nc1cccc([N+](=O)[O-])c1`, `O=C(CN1CCC(NC(=O)Nc2ccccc2)CC1)Nc1cccc([N+](=O)[O-])c1` is lower in inhibition: 0.23% for the first, -2.45% for the second.

First: CC(=O)N1CCSc2ccc(S(=O)(=O)N3CCC(C)CC3)cc21
Second: CCN1CCN(C(=O)C2CCCN(S(=O)(=O)c3ccc(OC)c(OC)c3)C2)CC1 (stereo not drawn)
The inhibition of the first is higher: 0.66% for the first, -7.47% for the second.

Compared with `O=C(COC(=O)c1cc(=O)[nH]c2ccccc12)Nc1nc(-c2cccc(Br)c2)cs1`, `CCOC(=O)c1ccc(-n2c(CCC(=O)O)ccc2-c2ccccc2)cc1` is higher in inhibition: 2.23% for the first, 3.33% for the second.

First: CC(C)NC(=O)COCc1cc(-c2ccc3c(c2)OCO3)on1
Second: Cc1cc(C(=O)CCl)c(C)n1CC1COc2ccccc2O1 (stereo not drawn)
The inhibition of the first is lower: 3.95% for the first, 6.71% for the second.

Compared with `CCc1nonc1NC(=O)c1oc2ccc(Cl)cc2c1C`, `Cc1c(C(=O)NCC(c2ccco2)N2CCCC2)oc2ccc(Cl)cc12` (stereo not drawn) is lower in inhibition: -1.85% for the first, -1.9% for the second.

First: CCN1CCN(C(=O)Cn2nc(C)n3c(cc4c(OC)cccc43)c2=O)CC1
Second: COc1ccccc1N1CCN(C(=O)c2cc(=O)c3cc(C)ccc3o2)CC1
The inhibition of the first is lower: -4.38% for the first, -1.99% for the second.

First: O=C(CCc1nnc2ccc(NCc3ccccc3Cl)nn12)NCC1CCN(C2CCCC2)C1 (stereo not drawn)
Second: O=C1CCCCN1CCCC(=O)N1CCCC(Nc2ccc(F)cc2)C1 (stereo not drawn)
The inhibition of the first is higher: 2.8% for the first, -2.27% for the second.

Compared with `COc1cccc(CNS(=O)(=O)c2cc3c(cc2C)n(C)c(=O)c(=O)n3C)c1`, `COc1cccc(CNC(=O)CN(C)S(=O)(=O)c2ccc3c(c2)c(=O)n(C)c(=O)n3C)c1` is lower in inhibition: 3.5% for the first, 0.08% for the second.

First: O=C(CN1C(=O)C2C3C=CC(C3)C2C1=O)NCC1COc2ccccc2O1 (stereo not drawn)
Second: CC12CCC(C(=O)N(NC(=O)c3ccccc3O)C1=O)C2(C)C (stereo not drawn)
The inhibition of the first is lower: 2.22% for the first, 5.94% for the second.

First: Nc1ncc(CN2CCCC(C(=O)Nc3ccc(-c4ccco4)cc3)C2)cn1 (stereo not drawn)
Second: CC(=O)Nc1ccc(NC(=O)C2CCCN2S(=O)(=O)c2cccc(C(F)(F)F)c2)cc1 (stereo not drawn)
The inhibition of the first is higher: -4.02% for the first, -4.86% for the second.

First: Cc1ccc(-c2nc(-c3cccnc3)sc2CC(=O)Nc2ccc(C)c(Cl)c2)cc1
Second: Cc1ccc(S(=O)(=O)N(CC(=O)NCc2ccco2)c2ccccc2C)cc1
The inhibition of the first is higher: -0.63% for the first, -1.63% for the second.

First: Oc1ccc2ccc3cccc[n+]3c2c1
Second: Cc1cccc[n+]1CC(=O)c1ccccc1
The inhibition of the first is higher: 3.63% for the first, 3.16% for the second.

Compared with `CN(C)S(=O)(=O)c1cccc(C(=O)OCC(=O)N2CCCC2=O)c1`, `CC(=O)c1cccc(NC(=S)N2CCCC2)c1` is higher in inhibition: 0.39% for the first, 0.53% for the second.

Compared with `C[C@H](NC(=O)C1CC(=O)N(c2ccc3c(c2)OCCO3)C1)C(=O)N1CCC(C(=O)O)CC1` (stereo partly drawn), `Cc1ccc(S(=O)(=O)N[C@@H](Cc2ccccc2)C(=O)N2CCC(C(=O)N[C@H](C(=O)O)C(C)O)CC2)cc1` (stereo partly drawn) is lower in inhibition: 2.21% for the first, -4.09% for the second.

First: CCOC(CNC(=O)C(=O)NCC(c1ccco1)N1CCN(c2ccc(OC)cc2)CC1)OCC (stereo not drawn)
Second: COc1ccc(C(CNC(=O)c2cc3c(s2)CCCC3)N2CCOCC2)cc1 (stereo not drawn)
The inhibition of the first is lower: -3.43% for the first, 0.58% for the second.

Going from `Cc1ccc(NS(=O)(=O)c2ccc3c(c2)oc(=O)n3C)c(C)c1` to `Cc1ccc2c(c1)sc1ncc(NC(=O)c3ccccc3)c(=O)n12`, the inhibition falls from 8.19% to -0.46%.

First: CC1(C)N=C(c2ccccn2)C(C)(C)N1O
Second: COc1cc2c(cc1OC)CN(C(=O)c1cc(=O)c3ccccc3o1)CC2
The inhibition of the first is higher: -1.96% for the first, -3.13% for the second.

Going from `COc1ccc([N+](=O)[O-])cc1NCC(=O)c1ccc(C)cc1` to `CN1CN(C)c2ccc([N+](=O)[O-])c3cccc1c23`, the inhibition rises from -0.37% to 2.09%.

First: O=c1[nH]c(/C=C\c2cccc(C(F)(F)F)c2)nc(O)c1[N+](=O)[O-]
Second: O=C(/C=C/c1ccc(F)cc1)Nc1cccc(S(=O)(=O)Nc2cccc(C(F)(F)F)c2)c1
The inhibition of the first is lower: -0.63% for the first, 5.74% for the second.

Going from `N#Cc1ncc(C(F)(F)F)cc1Oc1cccnc1` to `COc1cccc(C(=O)NC(=O)Nc2nc(C)cc(C(F)(F)F)n2)c1`, the inhibition falls from 4% to -0.93%.

Compared with `COc1cccc(CN(C)CC(O)COC(c2ccccc2)c2ccccc2C)c1` (stereo not drawn), `Cc1ccccc1-c1nc(CS(=O)(=O)CC(=O)NC(C)c2ccccc2)c(C)o1` (stereo not drawn) is higher in inhibition: -1.74% for the first, -0.9% for the second.

Compared with `CCCCCCCCCCCCN1C(=O)CSC1c1cccnc1` (stereo not drawn), `O=C(Cc1ccc(Br)cc1)NCCN1CCOCC1` is lower in inhibition: 0.63% for the first, -3.15% for the second.

Compared with `Cn1nc(-c2ccc(N3CCOCC3)c(NC(=O)c3ccccc3)c2)c2ccccc2c1=O`, `c1ccc2c(-c3nn4nnnc4c4ccccc34)cccc2c1` is higher in inhibition: -4% for the first, -0.16% for the second.

Going from `Cc1ccc(CNC(=O)C2(C(F)(F)F)C/C(=C\Cc3ccccc3)CCCO2)o1` (stereo not drawn) to `COCCNC(=O)C(c1ccc(C)o1)N(Cc1ccccc1)C(=O)Cn1nnc2ccccc21` (stereo not drawn), the inhibition falls from 2.14% to 0.75%.

Going from `CC(=O)N1CCCc2cc(S(=O)(=O)N3CCCC(C(=O)N4CCN(c5cccc(Cl)c5)CC4)C3)ccc21` (stereo not drawn) to `O=C(c1c(F)cccc1Cl)N1CCN(S(=O)(=O)c2ccc3c(c2)OCCCO3)CC1`, the inhibition rises from -4.69% to -1.16%.

Going from `COc1cccc(N(C(=O)CNC(=O)c2ccco2)C(C(=O)NC2CCCCC2)c2cccnc2)c1` (stereo not drawn) to `O=C(NC1CCCC1)C(c1ccco1)N(C(=O)c1ccco1)c1ccc(F)cc1` (stereo not drawn), the inhibition falls from 0.2% to -3.74%.

Going from `CS(=O)(=O)N(CC(=O)N1CCOCC1)c1cccc(Cl)c1Cl` to `Cc1cc(-c2ccc(S(=O)(=O)N3CCN(c4cccc(C(F)(F)F)c4)CC3)s2)on1`, the inhibition falls from 10.7% to 10.1%.

Compared with `COc1ccc(C(C(=O)NCC2CCCO2)N(C(=O)Cn2nnc3ccccc32)c2ccc(NC(C)=O)cc2)cc1OC` (stereo not drawn), `COc1ccc(C(C(=O)NC(C)(C)C)N(C(=O)Cn2nnc3ccccc32)c2ccc(C(C)=O)cc2)cc1O` (stereo not drawn) is lower in inhibition: 11.5% for the first, 3.87% for the second.

Going from `Cc1ccc2c(c1)C1CN(C)CCC1N2S(=O)(=O)c1ccc(Oc2ccc([N+](=O)[O-])cc2)cc1` (stereo not drawn) to `Cc1cccc(OCC(=O)Nc2ccc(C(=O)O)cc2NC(=O)COc2cccc(C)c2)c1`, the inhibition rises from 0.21% to 6.23%.

Going from `CC(C)c1c(C(=O)N/N=C/c2ccc(-c3ccccc3)cc2)nnn1-c1nonc1N` to `COc1cccc(Cn2cc(/C=N/NC(=O)c3cc(O)cc(O)c3)c3ccccc32)c1`, the inhibition rises from 1.56% to 6.16%.

Going from `Cc1ccc(OCC(=O)Nc2cccc3c2CCCC3)cc1C` to `CCOc1ccc(OCCSc2nc3ccccc3n2CC(=O)O)cc1`, the inhibition rises from -0.37% to 1.7%.

Going from `COc1ccc2cc(CCl)c(Cl)nc2c1` to `COc1ccc(C(=O)NC(=S)N2CCNC(=O)C2CC(=O)OC(C)C)cc1` (stereo not drawn), the inhibition rises from -3.78% to 0.58%.

First: CC(=O)N1CCN(C(=O)C2(NC(=O)Nc3ccc(C)cc3)CCCCC2)CC1
Second: CCNS(=O)(=O)c1ccc(NC(=O)Nc2cccc(C(F)(F)F)c2)cc1
The inhibition of the first is lower: -11.2% for the first, -1.22% for the second.

First: O=C(NCc1ccco1)C(c1ccncc1)N(C(=O)Cn1nnc2ccccc21)c1ccccc1 (stereo not drawn)
Second: Cc1coc2c1c(C)cc1oc(=O)c(CC(=O)NCC(=O)N[C@H](C(=O)O)C(C)C)c(C)c12
The inhibition of the first is lower: 1.89% for the first, 2.83% for the second.

In the case of `CN1CCN(CC(=O)Nc2cccc([N+](=O)[O-])c2)CC1`, the inhibition is reported as 15.7% (active).
For `O=C1C(=O)N(CC2COc3ccccc3O2)c2ccccc21` (stereo not drawn), the inhibition was 23.4% (active).
With `CC(C)c1ccc(N(C(=O)c2ccco2)C(C(=O)NC2CCCC2)c2cccnc2)cc1` (stereo not drawn) the inhibition was 50.8% (active).
`CCC(C)(C)NC(=O)C(c1ccc(O)cc1)N(C(=O)Cn1nnc2ccccc21)c1ccc(NC(C)=O)cc1` (stereo not drawn) was tested, and the inhibition was 27.5% (active).
In the case of `Cc1ccc(OCC(=O)Nc2ccc(C(=O)O)cc2NC(=O)COc2ccc(C)c(C)c2)cc1C`, the inhibition is reported as 14.3% (active).
In the case of `Cc1oc2c(F)c(F)c(F)c(F)c2c1S(=O)(=O)Nc1cccc(C(F)(F)F)c1`, the inhibition is reported as 17.6% (active).
With `COc1ccccc1N(C(=O)Cn1nnc2ccccc21)C(C(=O)NCc1ccco1)c1ccc(C)o1` (stereo not drawn) the inhibition was 20.2% (active).
`O=C(c1cc(=O)c2ccccc2o1)N1CCN(c2ccccc2)CC1` was tested, and the inhibition was 13.7% (active).
